{
  "source": "PubChem BioAssay AID1347146",
  "about": "(National Center for Advancing Translational Sciences (NCATS), 2019)",
  "note": "Inconclusive results are not listed. Values without a mark were called inactive. The source made the active and inactive calls. The call rests on the fitted dose curve; in most records, active means well fitted inhibition curve with a large enough effect; inconclusive means small, poorly fitted or top-dose-only effect; inactive means no such curve, though single readings can be large or run the other way. Potency means the concentration at half of the fitted maximal effect.",
  "data": [
    {"molecular_target": "Nicotinamide N-methyltransferase (Homo sapiens) (UniProt P40261)", "sequence (P40261 whole entry, looked up)": "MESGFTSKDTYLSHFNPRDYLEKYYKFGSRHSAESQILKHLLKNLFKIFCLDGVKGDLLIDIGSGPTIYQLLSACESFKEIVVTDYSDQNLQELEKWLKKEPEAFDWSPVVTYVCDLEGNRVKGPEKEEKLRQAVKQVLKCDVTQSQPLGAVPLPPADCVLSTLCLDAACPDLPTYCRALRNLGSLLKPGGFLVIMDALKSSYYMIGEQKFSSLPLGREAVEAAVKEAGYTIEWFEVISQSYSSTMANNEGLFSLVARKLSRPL", "assay": "qHTS Assay for Inhibitors of N-terminal methyltransferase 1 (NTMT1): NNMT MTaseGlo counterscreen assay", "details": "NNMT enzyme, MTase-Glo luminescence counterscreen; series mostly up to 57.1 µM; activity change, negative = inhibition: at the top concentration", "excerpt": "Assay Submitter (PI): Rong Huang Ph.D, Purdue University, West Lafayette, IN 47907\nThe N-terminal methytransferase 1 is the first methyltransferase that methylates protein alpha-N-amines and plays an important role in regulating cell mitosis, chromatin interactions and DNA repair. It is observed to be over-expressed in various cancer patient tissues like malignant melanoma and colorectal cancer tissues. Knockdown of NTMT1 in cancer cells causes cell mitotic defects and enhances sensitivity to DNA damaging chemotherapeutics. […] These critical cellular processes in which NTMT1 is implicated, coupled with emerging links to cellular dysfunction, strengthen the inference that NTMT1 is a compelling novel anticancer target. Progress have been made in understanding the molecular properties of NTMT1 and the biological consequences of protein alpha-N-terminal methylation, but there are no specific small molecule probes available for NTMT1 to fully characterize its MTase activity. To address this unmet need, a panel of assay is created and established to enable quantitative high-throughput screening (qHTS) for novel, potent, and selective small molecule NTMT1 inhibitors. Two orthogonal qHTS that use different reagents (ThioGlo vs. MTaseGlo) are developed for primary robotic screening against the NCATS chemical library of more than 400,000 small molecules. Identified inhibitors are reacquired, validated, and further characterized.\nMTaseGlo Assay is a luminescence screen that measure the activity of methyltransferases based on the reaction product S-adenosyl homocysteine (SAH). The substrate SAM is converted to SAH upon enzyme activation. MTase-Glo reagent and detection solution convert SAH to ATP and measure the light from the luciferase reaction. Nicotinamide N-methyltransferase (NNMT) is a cystolic enzyme that catalyzes the transfer of a methyl group from the co-factor SAM onto the substrate, nicotinamide (NA) to form 1-methyl-nicotinamide (MNA) and SAH. NNMT MTaseGlo assay is used as a counterscreen to evaluate selectivity of identified inhibitors.\nEarly Translation Branch (ETB)\nNational Center for Advancing Translational Sciences (NCATS)\nNational Institute of Health (NIH)\nNNMT enzyme, SAM, NA, and control is provided by the Huang laboratory.\nIn brief, 3 µL of enzyme mixture (final concentrations of 125 nM and 100 µM for NNMT and SAM, respectively) into all wells of a 1,536-well solid-bottom white plate (Greiner Bio One, Monroe, NC). 23 nL of DMSO or compound (final concentration range 234 nM to 143 microM) was transferred via Wako Pin-tool (Wako Automation, Richmond, VA) and incubated (RT) for ~15 minutes. Next, 1 µL of substrate (final concentration 1 µM NA) or buffer was dispensed, and the reaction proceeded for 30 minutes (RT, protected from light) followed by a 1 microL addition of [5X] MTase-Glo Reagent(R). Samples were incubated (RT, protected from light) for 30 minutes to allow for SAH to be converted to ADP, followed by a 5 microL addition of [1X] MTase-Glo Detection Solution(R) to allow for ADP to be converted to ATP, which was then detected with a luciferase reaction. Samples were centrifuged for 15 seconds at 1,000 RPM's, followed by a RT incubation for 30 minutes. Plates were then read using Luminescence optics on a ViewLux detector. Data were normalized to no-enzyme (0% activity) and no-inhibitor (DMSO; 100%) controls, and the resulting percent inhibition data were fitted to a 4-parameter Hill equation using Graphpad Prism.", "units": {"activity change, negative = inhibition": "%"}, "values": [
      {"smiles": "CC(N)Cc1c[nH]c2ccc(O)cc12", "note": "(stereo not given)", "activity change, negative = inhibition": -22.4},
      {"smiles": "C[N+](C)(C)CC#CCN1CCCC1=O", "activity change, negative = inhibition": -8.54},
      {"smiles": "O=[N+]([O-])c1ccc2nc(N3CCNCC3)ccc2c1", "activity change, negative = inhibition": -19},
      {"smiles": "NC(=O)CI", "activity change, negative = inhibition": -13.1},
      {"smiles": "NC(N)=Nc1ccc2[nH]c3c(c2c1)C[C@@]1(O)[C@H]2Cc4ccc(O)c5c4[C@@]1(CCN2CC1CC1)[C@H]3O5", "activity change, negative = inhibition": -14.4},
      {"smiles": "NC1CCc2cc(O)c(O)cc2C1", "note": "(stereo not given)", "activity change, negative = inhibition": -20.9},
      {"smiles": "O=[N+]([O-])c1cc(O)c(O)c([N+](=O)[O-])c1", "activity change, negative = inhibition": -3.9},
      {"smiles": "COc1ccc2c(c[n+](C)c3c4cc5c(cc4ccc23)OCO5)c1OC", "Potency": "12.6 µM (active)"},
      {"smiles": "CC(=O)c1c(O)c(C)c(O)c(Cc2c(O)c3c(c(C(=O)/C=C/c4ccccc4)c2O)OC(C)(C)C=C3)c1O", "activity change, negative = inhibition": -23.9},
      {"smiles": "Clc1ccc(N2CC3CCC(C2)N3)nn1", "activity change, negative = inhibition": -7.24},
      {"smiles": "N#CC(C#N)=Cc1ccc(O)c(O)c1", "activity change, negative = inhibition": -10.2},
      {"smiles": "CC(C)(C)c1cc(C=C(C#N)C#N)cc(C(C)(C)C)c1O", "activity change, negative = inhibition": -12.1},
      {"smiles": "CC(N)[C@H](O)c1ccc(O)c(O)c1", "note": "(stereo not given in full)", "activity change, negative = inhibition": -18.7},
      {"smiles": "O=C1CC[C@@]2(O)C3Cc4ccc(O)c5c4C2(CCN3CC2CC2)[C@H]1O5", "note": "(stereo not given in full)", "activity change, negative = inhibition": -9.3},
      {"smiles": "CC(C)=CCOc1c2occc2cc2ccc(=O)oc12", "activity change, negative = inhibition": -18.6},
      {"smiles": "CN[C@@H]1C[C@@H](c2ccc(Cl)c(Cl)c2)c2ccccc21", "activity change, negative = inhibition": -19.2},
      {"smiles": "CCCN(CCC)[C@H]1CCc2c(F)ccc(O)c2C1", "activity change, negative = inhibition": -22.3},
      {"smiles": "CCn1cnc2c(Nc3cccc(Cl)c3)nc(N[C@@H]3CCCC[C@@H]3N)nc21", "activity change, negative = inhibition": -16.3},
      {"smiles": "NCC(O)c1cc(O)c(O)cc1F", "note": "(stereo not given)", "activity change, negative = inhibition": -18.4},
      {"smiles": "COC[C@H]1OC(=O)c2coc3c2[C@@]1(C)C1=C(C3=O)C2CCC(=O)[C@@]2(C)C[C@H]1OC(C)=O", "note": "(stereo not given in full)", "activity change, negative = inhibition": -16.1},
      {"smiles": "C[N+]1(C)CCN(c2ccccc2)CC1", "activity change, negative = inhibition": -5.71},
      {"smiles": "CNCCc1c[nH]c2ccc(O)cc12", "activity change, negative = inhibition": -12},
      {"smiles": "C[N+]1(C)C2CCC1CC(OC(=O)c1c[nH]c3ccccc13)C2", "note": "(stereo not given)", "activity change, negative = inhibition": -8.16},
      {"smiles": "Ic1ccccc1CNC1C2CCN(CC2)C1C(c1ccccc1)c1ccccc1", "note": "(stereo not given)", "activity change, negative = inhibition": -24.1},
      {"smiles": "c1ccc(CCCN2CCN(CCOC(c3ccccc3)c3ccccc3)CC2)cc1", "activity change, negative = inhibition": -3.39}
    ]}
  ]
}
